IL-1B inflam inh: inhibitors of inflammasome signaling (IL-1 beta secretion); THP-1 LPS/ATP IL-1B secretion, AlphaLISA, 16 h; active compounds read low; activity change, % at 57.5 µM; actives 4.7% (n = 360,000); in the data active = activity change below about -50%; inconclusive = mostly about -30% to -49%
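Secreted IL-1B measured by AlphaLISA bead assay after 16 h compound exposure of THP-1 cells; compounds (final up to 57.5 uM) added 1 h before LPS (250 ng/mL) and ATP (1.25 mM) stimulation; lower signal means less secretion.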
TDP1 cell noCPT: qHTS for Inhibitors of human tyrosyl-DNA phosphodiesterase 1 (TDP1): qHTS in cells in absence of CPT. DT40 Tdp1-/- hTDP1 cells, no CPT, ATP luminescence, 48 h. Potency, µM (doses to about 46.2 µM), without a hit: at the top dose activity change, negative = growth inhibition, actives largely listed as inhibitors. actives 15% (n = 420,000); also: potency is read from the fitted curve at half-maximal effect; nearly all actives have a fitted effect of over 55% in size
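Camptothecin absent (DMSO only). Human TDP1-complemented DT40 knockout cells, 400 cells/well, 37 °C for minimum 48 hr; ATP measured via CellTiter-Glo, 30 min dark incubation, luminescence.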
DT40 TDP1 CPT: DT40-hTDP1 cell growth loss with CPT; chicken DT40 Tdp1-/-;hTDP1 cells + 20 nM CPT, ATP luminescence, 48 h; Potency, µM (series often up to 46.2 µM), for the others: at the top dose activity change, negative = growth inhibition, actives largely listed as inhibitors; actives 12% (n = 420,000); also: potency is read from the fitted curve at half-maximal effect; nearly all actives have a fitted effect of over 55% in size
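Cell growth measured by CellTiter-Glo luminescence after a minimum 48 h, 37 C compound exposure with 20 nM CPT in Tdp1-knockout DT40 cells stably expressing hTDP1, seeded 400/well; qHTS titration format.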
HT1080 IDH1KD tx: HT-1080 IDH1 knockdown cell toxicity (counter line). Potency, µM (titrated, usually from 46.1 µM), inactives show top-dose activity, negative = toxicity, usual class: cytotoxic. actives 2% (n = 360,000). HT-1080 IDH1 knockdown viability, ATP luminescence, 48 h;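 also: potency is read from the fitted curve at half-maximal effect; 0% = DMSO wells and -100% = cell-free medium wells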
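Knockdown cells (IDH1KD HT-1080) received compounds 2 h after plating at 750 cells/well and were kept 48 h at 37 °C in 5% FBS RPMI. A CellTiter-Glo luminescence read gave % activity for curve fitting.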
HT1080-NT tox: kills 2HG-producing HT-1080-NT fibrosarcoma cells; HT-1080-NT fibrosarcoma viability, CellTiter-Glo ATP luminescence, 48 h; Potency, µM (series often up to 46.1 µM), for inactives: at the top dose activity, negative = less viability, actives largely listed as cytotoxic; actives 1.6% (n = 360,000);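 also: NT is the 2HG producing partner of a matched IDH1 knockdown line; potency is read from the fitted curve at half-maximal effect; 0% = DMSO-treated cells and -100% = media-only wells without cells; nearly all actives have a fitted effect of over 55% in size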
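Viability by CellTiter-Glo luminescence after 48 h compound exposure at 37C of HT-1080-NT cells (750/well, RPMI, 5% FBS). % activity scaled between DMSO wells and medium-only wells, then curve-fitted and categorized by curve class.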
12-LOX inh: inhibitors of human 12S-lipoxygenase ALOX12. P18054. Potency, µM (highest dose often 108 µM), for inactives: at the top dose activity change, negative = inhibition, most hits filed as inhibitors. purified 12hLO, xylenol orange hydroperoxide absorbance. actives 1.1% (n = 580,000); also: potency is read from the fitted curve at half-maximal effect
Target sequence (P18054 whole entry, looked up): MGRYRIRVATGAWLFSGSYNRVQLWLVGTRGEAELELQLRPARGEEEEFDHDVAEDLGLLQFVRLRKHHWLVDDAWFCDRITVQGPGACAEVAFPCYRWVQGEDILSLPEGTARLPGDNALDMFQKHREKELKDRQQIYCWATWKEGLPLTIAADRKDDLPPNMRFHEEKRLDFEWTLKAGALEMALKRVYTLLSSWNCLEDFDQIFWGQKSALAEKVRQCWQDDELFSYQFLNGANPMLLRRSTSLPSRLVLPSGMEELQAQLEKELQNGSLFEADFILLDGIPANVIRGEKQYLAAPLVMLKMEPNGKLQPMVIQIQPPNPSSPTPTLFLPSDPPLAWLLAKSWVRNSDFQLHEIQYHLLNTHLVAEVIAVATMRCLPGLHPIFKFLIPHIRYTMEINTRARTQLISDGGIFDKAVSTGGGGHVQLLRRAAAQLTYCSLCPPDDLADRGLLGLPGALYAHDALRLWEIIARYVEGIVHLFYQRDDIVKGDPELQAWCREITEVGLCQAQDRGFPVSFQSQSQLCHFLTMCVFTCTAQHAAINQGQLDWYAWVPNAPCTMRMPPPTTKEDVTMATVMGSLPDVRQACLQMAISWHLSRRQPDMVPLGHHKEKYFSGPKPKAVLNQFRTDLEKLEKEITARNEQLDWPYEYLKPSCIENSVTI
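Purified human 12hLO (150 nM final) in 25 mM Hepes, 0.01% Triton X-100, pH 7.0 was preincubated 15 min at room temperature with compound. Then 40 uM arachidonic acid was added, 30 min. Hydroperoxide was read by Fe-XO absorbance ratio 573/405 nm.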
Starred values were filed as active, the others as inactive; ? = inconclusive; / = not tested or not shown; [ ] = remark or other dose. Only a selection was taken, and hits are over-represented in it overall. Unless noted, calls follow the shape of the dose curve; as a rule, active = well fitted curve in the direction sought with a large enough effect; inconclusive = small, poorly fitted or top-dose-only effect, or another doubt; inactive = no such curve, though single readings can be large; an effect the other way counts as inactive or inconclusive. Unless noted, % is scaled to controls: 0 for no effect and ±100 for the full control effect.

SMILES | IL-1B inflam inh | TDP1 cell noCPT | DT40 TDP1 CPT | HT1080 IDH1KD tx | HT1080-NT tox | 12-LOX inh
C=CCn1c(SCc2c(F)cccc2Cl)nnc1-c1ccco1 | -25.9 | 16.4µM* | 20.6µM* | 8.2% | 16.6% | -9.3%
COc1ccc(C2=C(N3CCN(c4cccc(C)c4C)CC3)c3ccccc3C2=O)cc1 | / | ? | 16.4µM* | / | / | -22.0%
CCC(CC)C(O)(C#Cc1ccccc1)c1ccccc1 (stereo not drawn) | / | / | / | / | / | -19.3%
COc1ccccc1-c1nccc(Nc2ccc(F)cc2)n1 | / | ? | 23.1µM* | / | / | ?
CN(C)C(=O)c1ccc(CNc2nc3ccccc3o2)cc1 | / | / | / | / | / | 10.3%
CCc1nnc(NC(=O)C2Cc3ccccc3CN2S(=O)(=O)CC)s1 (stereo not drawn) | -1.1 | 15.5% | -3.8% | -19.6% | 11.7% | 0.7%
COc1ccccc1CNC(=O)c1cc2c(s1)CCN(C(=O)c1ccc(C)cc1)C2 | / | / | / | / | / | 5.1%
O=C(Nc1cccc(Cl)c1)N1CCCC1 | -18.3 | 25.9µM* | 16.4µM* | 5.9% | 14.6% | 2.8%
COCCN1CCOc2nc(-c3cccc(OC)c3F)ncc2C1=O | / | / | / | / | / | 18.5%[176 µM]
O=C(Nc1cccc(Cl)c1)N1CCOCC1 | -29.0 | 26.4% | -9.3% | -2.2% | -1.9% | 0.0%
C[C@@]12C(=O)N(c3ccc(C(F)(F)F)cc3)C(=O)N1[C@@H]1c3ccccc3OC[C@@H]1[C@H]2c1ccccc1 | 0.0 | 10.3µM* | 7.31µM* | 1.7% | 7.8% | /
Cc1onc(-c2ccccc2)c1-c1ccnn1C(=O)NC(C)C | -60.3* | ? | -21.5% | 14.5% | 22.7% | 0.0%
Cc1ccc(-c2ccccc2)c(Oc2cccc(C#N)c2C#N)c1 | / | / | / | / | / | -0.8%
CC(=O)N1c2ccccc2[C@@H](C)[C@@H]1C | 26.5 | -9.9% | -13.1% | 12.5% | 4.7% | 0.0%
CSC1=N/C(=C\c2ccccc2F)C(=O)S1 | -20.5 | -4.0% | -28.9% | -2.3% | -6.6% | 0.0%
COc1cccc(Nc2nc3ccccc3nc2NS(=O)(=O)c2cccc3nsnc23)c1 | / | / | / | / | / | -15.0%
CC(=O)Nc1cccc(-c2ccnc3c2CC(C)(C(=O)NCc2cccc(Cl)c2)O3)c1 (stereo not drawn) | 64.5 | 4.11µM* | 3.66µM* | ? | ? | 7.2%
Cc1cccc(C)c1NC(=O)C(c1ccccc1)N1CCN(c2ccc(C(F)(F)F)cn2)CC1 (stereo not drawn) | 0.0 | ? | 23.1µM* | 0.1% | 3.1% | -3.5%
CC(C)(C)NC(=O)CN(Cc1cccs1)C(=O)C1COc2ccccc2O1 (stereo not drawn) | -9.0 | -24.2% | -25.5% | 13.9% | -1.4% | -19.9%
CC(C)(C)C(=O)N1CCC(c2nn(-c3ccc(Cl)cc3)c(=O)[nH]2)CC1 | / | / | / | / | / | 2.8%
COCCN1CCn2c(nc3cc(NC(=O)NC4CCCCC4)ccc32)C1 | -24.1 | 16.4µM* | ? | 9.5% | -3.3% | 82.6%
O=C(Nc1ccc(Br)cc1)c1cnc(-c2ccc(F)cc2)nc1-c1ccncc1 | / | / | / | / | / | 16.0%
COc1ccc(C)cc1-n1nnnc1SCC(=O)c1ccc2c(c1)OCCO2 | -12.6 | ? | 18.4µM* | -4.5% | -0.1% | 0.0%
Cc1nn(CCc2nc(-c3ccco3)cs2)c2[nH]c(=O)cc(C(F)(F)F)c12 | 12.6 | ? | ? | -19.1% | -9.3% | 7.94µM*
